# Hits are enriched below; roughly 7.1% of the tested compounds scored in any of these assays.
# SW480 rerep – induces DNA re-replication in SW480 colon adenocarcinoma cells | Potency, µM (titrated, usually from 46.1 µM), hits mostly activators | 1.8% of 340,000 active | AID 624297 | SW480 DNA re-replication, Hoechst DNA content imaging, 48 h; also: nearly all actives have a fitted effect of over 55% in size
#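 Image-based DNA-content assay: after two days of treatment, nuclei were labelled with the DNA dye Hoechst and imaged, and hits were compounds raising the count of nuclei showing high fluorescence intensity.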
# IL-1B inflam inh – inflammasome signaling inhibition, IL-1 beta readout; AID 743279; 4.7% of 360,000 active; THP-1 LPS/ATP IL-1B secretion, AlphaLISA, 16 h; stronger effect = lower value; activity change, % at 57.5 µM; in the data active = activity change below about -50%; inconclusive = mostly about -30% to -49%
#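 Secreted IL-1B measured by AlphaLISA bead assay after 16 h compound exposure of THP-1 cells; compounds (final up to 57.5 uM) added 1 h before LPS (250 ng/mL) and ATP (1.25 mM) stimulation; lower signal means less secretion.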
# PINK1 modulator – modulators of PINK1 expression; PINK1 immunofluorescence, high-content cytometry, 24 h; AID 624263; Potency, µM (titrated, usually from 76.6 µM), actives largely listed as activators; 0.2% of 410,000 active; active = well fitted activation curve with a large enough effect; inconclusive = small, poorly fitted or top-dose-only effect; cell line not stated here; also: nearly all actives have a fitted effect of over 65% in size
#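 Decision-based qHTS: stable cells, 24 h exposure to five compound concentrations, CCCP as control. Fixed cells stained for PINK1 plus nuclear, mitochondrial and cell markers, cytometer read.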
# ATXN2 expr inh – inhibitors of ATXN2 expression; 0.72% of 360,000 active; HEK-293 ATXN2-luciferase reporter, luminescence, 24 h; Potency, µM (top dose mostly 57 µM), most hits filed as inhibitors; also: nearly all actives have a fitted effect of over 55% in size
#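 qHTS (up to 57 uM final) was run with 24 h compound exposure of reporter cells at 37 °C. Each well was multiplexed: SteadyGlo luminescence measured ATXN2-luciferase expression after a fluorogenic Gly-Phe-AFC viability readout (25 uM final).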
# MCF10A rereplic – induces DNA re-replication in MCF 10a normal breast cells; MCF 10A DNA re-replication, Hoechst nuclear intensity, 48 h; Potency, µM (doses to about 46.1 µM), actives largely listed as activators; 2.9% of 350,000 active; AID 624296; also: nearly all actives have a fitted effect of over 50% in size
# ATXN viability – reduces viability in counter-screen for ATXN expression inhibitors | S2 cells (HEK-293 line with an ATXN2-luciferase reporter) viability, CellTiter-Fluor protease fluorescence, 24 h | Potency, µM (titrated, usually from 56.7 µM), actives largely listed as cytotoxic | 0.49% of 400,000 active; also: nearly all actives have a fitted effect of over 40% in size
# Numbers stand for hits; i = inactive; ? = inconclusive; nt = no result shown; [ ] = dose if it differs, or a comment. Unless noted, calls follow the shape of the dose curve; as a rule, active = well fitted curve in the direction sought with a large enough effect; inconclusive = small, poorly fitted or top-dose-only effect, or another doubt; inactive = no such curve, though single readings can be large; an effect the other way counts as inactive or inconclusive.
SMILES,SW480 rerep,IL-1B inflam inh,PINK1 modulator,ATXN2 expr inh,MCF10A rereplic,ATXN viability
O=C(CCl)N1c2ccccc2Sc2ccc3ccccc3c21,nt,-104.4,i,nt,nt,?
COc1cc(C(=O)N2CCN(c3ccccc3OC)CC2)c([N+](=O)[O-])cc1OC,?,i,i,i,i,i
CCOC(=O)N1CCN(Cc2nc3cc(NC(=O)CC)ccc3n2C)CC1,i,i,i,i,i,i
CC(OC(=O)c1ccc(S(C)(=O)=O)c([N+](=O)[O-])c1)C(=O)NC1C2CC3CC(C2)CC1C3 (configuration not stated),nt,nt,i,?,nt,3.2µM
CCc1ccc(-c2cc(C(=O)N/N=C/c3c[nH]c4ccccc34)[nH]n2)cc1,6.51µM,-53.4,i,i[11.3 µM],20.6µM,?
O=C(CCl)c1ccc2c(c1)CCN2C(=O)C1CCCCC1,?,-103,i,i[11.3 µM],?,?
CCN(CC(=O)NCc1ccc(Cl)cc1)C(=O)COc1ccc(Cl)cc1Br,i,i,i,i,i,i
COc1ccc(-c2cc(-c3cccs3)c(C#N)c(SCC(=O)NCc3ccco3)n2)cc1,2.6µM,i,i,i,1.5µM,?
CN(C)C(=O)CSc1nc2ccc(N3C(=O)c4ccccc4C3=O)cc2s1,i,i,i,nt,i,?
Nc1c(C(=O)c2ccc(Cl)cc2)sc2nsc(SCCN3CCOCC3)c12,?,i,i,?,?,i
O=C(CSc1ncnc2[nH]ncc12)Nc1nc(-c2ccc(F)c(F)c2)cs1,?,-68,i,nt,?,i
Oc1ccccc1-c1cc(-c2cccc(F)c2)n[nH]1,i,i,i,i,i,i
Cc1nc2sccn2c1CN1CCOc2ccc(CN3C[C@@H](C)O[C@@H](C)C3)cc2C1,nt,nt,i,nt,nt,i
CCc1ccc(/C=N/NC(=O)c2cc(C3CC3)nc3ccccc23)s1,18µM,i,i,i,7.3µM,?
CN1CCN(C(=O)/C=C/c2ccc([N+](=O)[O-])o2)CC1,i,-57.8,i,nt,20.6µM,nt
COc1ccc(-c2cc(C(F)F)n3ncc(C(=O)n4ccnc4C)c3n2)cc1,?,i,i,i,16µM,?
CCN(CC)c1ccc2cc(-c3nnc(-c4ccccc4)o3)c(=O)oc2c1,?,i,i,i,?,nt
CC(=O)c1ccc(C(=O)N(CCCN(C)C)c2nc3c(C)c(C)ccc3s2)cc1,nt,nt,i,i,nt,i
CC1=Nc2cc(C(=O)NCCCOC(C)C)ccc2Sc2ccccc21,?,i,i,i,7.3µM,i
CCOc1ccccc1NC(=O)c1nnn(-c2ccc3c(c2)OCCO3)c1N,?,?,i,i,i,?
CC1CCN(C(=O)c2cc3nc(-c4ccccc4)cc(-c4ccccc4)n3n2)CC1,i,-55.2,i,?,16.4µM,i
O=C1S/C(=C\c2ccc(O)c([N+](=O)[O-])c2)C(=O)N1c1ccccc1Cl,i,i,?,i,1.64µM,nt
CC(=O)c1ccc(-c2ccc(C(=O)NCC(c3ccc(F)cc3)N3CCOCC3)o2)cc1 (configuration not stated),?,i,i,i,i,i
Cc1cccc(NC(=O)CC2C(=O)NCCN2C(=S)Nc2ccccc2)c1 (configuration not stated),i,-61,nt,i,16µM,i
COC(=O)c1sc(N/N=C/c2ccc(C(C)C)cc2)nc1C,?,-64.0,i,i,14.6µM,i
SMILES,SW480 rerep,IL-1B inflam inh,PINK1 modulator,ATXN2 expr inh,MCF10A rereplic,ATXN viability
CCc1ccc(NC(=O)Cn2ccn(-c3ccc(C)c(C)c3)c(=O)c2=O)cc1,nt,nt,i,nt,nt,nt
COc1cc2cc(CN(CCc3cccc(C)c3)C(=S)NCCCN3CCOCC3)c(=O)[nH]c2cc1OC,i,-62,i,i,i,i
O=C(NC1CCCCC1)c1sc(=S)n2c1[nH]c(=O)c1ccccc12,i,i,25.1µM,i,?,i
O=C(Nc1ccc(NC(=O)c2ccco2)nc1)c1ccco1,i,i,i,nt,i,i
Cc1ccc(NC(=O)c2cc(S(=O)(=O)NCCC3=CCCCC3)ccc2F)cc1F,?,-76.9,i,?,?,?
C/C(=N/NC(=O)Cc1cccc2ccccc12)c1cccs1,i,i,i,i,i,i
CN(C)C(CNc1ncnc2sc3c(c12)CCCCC3)c1ccco1 (configuration not stated),i,-51,i,i,i,i
COc1ccc2nc(NC(=O)CCn3cccc3)sc2c1,i,i,i,i,i,i
O=C(N/N=C/c1ccccn1)c1c[nH]c2ccccc12,i,i,i,i,i,i
O=C(O)[C@H]1O[C@H](Oc2cc3oc(-c4ccccc4)cc(=O)c3c(O)c2O)[C@H](O)[C@@H](O)[C@H]1O,nt,nt,nt,i,nt,nt
Cc1ccc(-c2nc(CS(=O)CC(=O)NCCN3CCCC3)c(C)o2)cc1 (configuration not stated),i,i,i,i,i,i
CN1CCN(S(=O)(=O)c2ccc(NC(=O)c3ccc(Br)s3)cc2)CC1,?,i,i,i,15µM,i
COc1cccc(/C=N/NC(=O)c2nc(-c3ccccc3)cc(-c3ccccc3)n2)c1,i,?,i,i,?,?
O=c1cc(-c2ccccc2)[nH]n1-c1ccc([N+](=O)[O-])cc1,i,-63.8,i,?,14.6µM,nt
O=C(N/N=C/c1ccc([N+](=O)[O-])s1)c1ccccc1Br,10µM,-63,nt,?,i,?
C[C@H](CO)N1C[C@H](C)[C@@H](CN(C)S(=O)(=O)c2ccccc2)Oc2c(NC(=O)C3CC3)cccc2C1=O,i[9.22 µM],i,i,i,i,i
Cc1ccc(Sc2nc(-c3ccccc3)nnc2C(F)(F)F)cc1,?,i,i,?,8.2µM,?
COc1ccc(S(=O)(=O)N2CCN(C/C=C/c3ccccc3)CC2)cc1F,i,-65,i,i,i,i
O=C(Nc1ccccc1)c1cnc(-c2ccccc2)nc1-c1ccccc1,13µM,i,?,i,?,i
COc1ccc(CCn2c(C)cc(C(=O)CCl)c2C)cc1OC,5.8µM,-100.5,i,?,6.51µM,nt
Cc1ccc([N+](=O)[O-])c2cccnc12,i,i,i,i,i,i
O=c1c(-c2cc(F)cc(F)c2)nc2cnc(N3CCNCC3)nc2n1Cc1cccs1,nt,nt,i,nt,nt,nt
CCNC(=S)N(CCc1c(C)[nH]c2ccc(Cl)cc12)Cc1ccco1,18.4µM,-59.0,?,i[11.3 µM],?,i
NC(=O)c1ccc(I)c([N+](=O)[O-])c1,nt,nt,nt,i,nt,nt
COc1ccc(-c2cc(C(F)(F)F)nc(S(=O)(=O)CCCC(=O)Nc3cc(C)on3)n2)cc1OC,?,-110.2,i,?,3.66µM,?
Cc1cc(N2CCOCC2)nc2ccc(NC(=O)CCC(=O)N3CCC(C)CC3)cc12,i,i,i,i,i,i

# Assay outcomes deposited in PubChem by National Center for Advancing Translational Sciences (NCATS).
